Experiments:
[1] = target: Tyrosine-protein kinase Fer (Homo sapiens) (UniProt P16591); conditions: at 10 µM
[2] = target: Tyrosine-protein kinase Fes/Fps (Homo sapiens) (UniProt P07332); conditions: at 1 µM
[3] = target: Tyrosine-protein kinase Fes/Fps (Homo sapiens) (UniProt P07332); conditions: at 10 µM
[4] = target: Tyrosine-protein kinase Fgr (Homo sapiens) (UniProt P09769); conditions: at 1 µM
[5] = target: Tyrosine-protein kinase Fgr (Homo sapiens) (UniProt P09769); conditions: at 10 µM
[6] = target: Vascular endothelial growth factor receptor 1 (Homo sapiens) (UniProt P17948); conditions: at 1 µM
[7] = target: Vascular endothelial growth factor receptor 1 (Homo sapiens) (UniProt P17948); conditions: at 10 µM
[8] = target: Vascular endothelial growth factor receptor 3 (Homo sapiens) (UniProt P35916); conditions: at 1 µM
[9] = target: Vascular endothelial growth factor receptor 3 (Homo sapiens) (UniProt P35916); conditions: at 10 µM
[10] = target: Macrophage colony-stimulating factor 1 receptor (Homo sapiens) (UniProt P07333); conditions: at 1 µM
[11] = target: Macrophage colony-stimulating factor 1 receptor (Homo sapiens) (UniProt P07333); conditions: at 10 µM
[12] = target: T1, Mitogen-activated protein kinase kinase kinase kinase 2 (Homo sapiens) (UniProt Q12851); conditions: at 1 µM
T1 sequence (whole entry): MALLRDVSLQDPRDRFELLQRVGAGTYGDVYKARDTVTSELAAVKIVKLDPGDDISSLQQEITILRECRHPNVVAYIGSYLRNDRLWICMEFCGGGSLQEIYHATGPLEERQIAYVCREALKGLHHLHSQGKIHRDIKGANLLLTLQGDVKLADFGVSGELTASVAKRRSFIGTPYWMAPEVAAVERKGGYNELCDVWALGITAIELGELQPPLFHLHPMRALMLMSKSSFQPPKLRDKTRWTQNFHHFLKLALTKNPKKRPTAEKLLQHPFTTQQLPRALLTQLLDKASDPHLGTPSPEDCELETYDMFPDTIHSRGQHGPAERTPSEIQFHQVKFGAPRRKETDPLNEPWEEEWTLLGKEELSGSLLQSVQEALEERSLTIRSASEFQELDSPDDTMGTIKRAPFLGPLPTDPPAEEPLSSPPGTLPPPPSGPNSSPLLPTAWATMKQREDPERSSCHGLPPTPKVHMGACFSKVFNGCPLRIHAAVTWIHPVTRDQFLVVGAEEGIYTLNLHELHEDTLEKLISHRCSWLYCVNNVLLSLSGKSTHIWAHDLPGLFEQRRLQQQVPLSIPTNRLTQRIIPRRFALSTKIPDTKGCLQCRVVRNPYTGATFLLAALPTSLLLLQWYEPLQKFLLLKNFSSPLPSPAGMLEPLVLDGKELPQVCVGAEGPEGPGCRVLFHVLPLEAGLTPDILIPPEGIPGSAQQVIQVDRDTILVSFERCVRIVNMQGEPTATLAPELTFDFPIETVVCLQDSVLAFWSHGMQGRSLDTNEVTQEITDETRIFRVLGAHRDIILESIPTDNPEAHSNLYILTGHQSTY

[13] = target: T1, Mitogen-activated protein kinase kinase kinase kinase 2 (Homo sapiens); conditions: at 10 µM
[14] = target: Receptor-type tyrosine-protein kinase FLT3 (Homo sapiens) (UniProt P36888); conditions: at 1 µM
[15] = target: Receptor-type tyrosine-protein kinase FLT3 (Homo sapiens) (UniProt P36888); conditions: at 10 µM
[16] = target: Tyrosine-protein kinase Fyn (Homo sapiens) (UniProt P06241); conditions: at 1 µM
[17] = target: Tyrosine-protein kinase Fyn (Homo sapiens) (UniProt P06241); conditions: at 10 µM
[18] = target: G protein-coupled receptor kinase 5 (Homo sapiens) (UniProt P34947); conditions: at 10 µM
[19] = target: G protein-coupled receptor kinase 6 (Homo sapiens) (UniProt P43250); conditions: at 10 µM
[20] = target: T2, Rhodopsin kinase GRK7 (Homo sapiens) (UniProt Q8WTQ7); conditions: at 1 µM
T2 sequence (whole entry): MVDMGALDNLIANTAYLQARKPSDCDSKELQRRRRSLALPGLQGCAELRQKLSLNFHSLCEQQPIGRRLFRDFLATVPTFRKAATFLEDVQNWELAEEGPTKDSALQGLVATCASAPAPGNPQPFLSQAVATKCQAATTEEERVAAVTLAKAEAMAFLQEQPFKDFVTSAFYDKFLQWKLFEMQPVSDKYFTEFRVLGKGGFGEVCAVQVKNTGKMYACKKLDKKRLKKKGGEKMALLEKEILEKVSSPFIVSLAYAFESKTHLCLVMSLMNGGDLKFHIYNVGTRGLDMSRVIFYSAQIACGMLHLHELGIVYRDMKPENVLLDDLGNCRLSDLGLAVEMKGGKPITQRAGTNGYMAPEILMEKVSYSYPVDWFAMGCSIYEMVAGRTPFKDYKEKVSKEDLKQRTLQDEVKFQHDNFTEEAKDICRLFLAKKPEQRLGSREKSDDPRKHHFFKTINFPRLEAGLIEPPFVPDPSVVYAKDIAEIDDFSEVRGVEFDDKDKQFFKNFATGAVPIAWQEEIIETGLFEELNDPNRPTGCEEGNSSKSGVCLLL

Chain of Vascular endothelial growth factor receptor 3 (Homo sapiens) (P35916 whole entry): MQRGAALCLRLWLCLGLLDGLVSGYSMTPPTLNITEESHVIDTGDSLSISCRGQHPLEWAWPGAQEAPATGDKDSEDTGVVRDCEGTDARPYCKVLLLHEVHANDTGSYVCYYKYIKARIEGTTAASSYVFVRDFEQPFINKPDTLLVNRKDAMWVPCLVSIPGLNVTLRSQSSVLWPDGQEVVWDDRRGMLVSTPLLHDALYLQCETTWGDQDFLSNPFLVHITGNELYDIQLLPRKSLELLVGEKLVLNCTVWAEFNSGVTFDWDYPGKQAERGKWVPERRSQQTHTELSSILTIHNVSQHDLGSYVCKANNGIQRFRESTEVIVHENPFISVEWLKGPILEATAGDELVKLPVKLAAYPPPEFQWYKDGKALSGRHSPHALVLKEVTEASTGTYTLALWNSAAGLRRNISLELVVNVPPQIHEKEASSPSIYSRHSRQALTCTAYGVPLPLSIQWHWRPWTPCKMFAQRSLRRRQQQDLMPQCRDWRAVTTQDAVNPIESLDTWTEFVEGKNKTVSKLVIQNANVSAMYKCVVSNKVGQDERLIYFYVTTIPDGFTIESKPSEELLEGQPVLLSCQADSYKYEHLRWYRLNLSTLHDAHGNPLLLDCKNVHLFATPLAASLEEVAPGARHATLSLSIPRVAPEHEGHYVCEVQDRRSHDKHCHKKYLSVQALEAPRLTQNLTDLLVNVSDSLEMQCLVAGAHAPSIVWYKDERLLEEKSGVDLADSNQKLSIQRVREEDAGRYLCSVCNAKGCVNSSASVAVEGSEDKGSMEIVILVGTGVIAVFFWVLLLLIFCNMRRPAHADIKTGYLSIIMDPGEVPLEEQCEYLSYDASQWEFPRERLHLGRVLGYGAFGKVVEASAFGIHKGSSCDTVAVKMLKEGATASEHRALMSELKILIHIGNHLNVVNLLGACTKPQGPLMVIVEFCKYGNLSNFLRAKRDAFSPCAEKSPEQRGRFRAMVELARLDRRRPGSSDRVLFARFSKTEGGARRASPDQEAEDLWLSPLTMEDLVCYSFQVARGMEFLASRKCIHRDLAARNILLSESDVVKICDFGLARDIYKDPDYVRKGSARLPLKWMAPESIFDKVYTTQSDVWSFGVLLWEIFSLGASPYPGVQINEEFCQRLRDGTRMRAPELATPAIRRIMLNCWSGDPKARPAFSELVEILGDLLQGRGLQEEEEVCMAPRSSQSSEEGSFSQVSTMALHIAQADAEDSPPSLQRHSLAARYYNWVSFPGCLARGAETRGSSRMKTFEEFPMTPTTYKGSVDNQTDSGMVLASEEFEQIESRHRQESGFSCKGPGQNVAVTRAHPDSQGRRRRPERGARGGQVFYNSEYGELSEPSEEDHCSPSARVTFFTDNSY
Chain of G protein-coupled receptor kinase 5 (Homo sapiens) (P34947 whole entry, looked up): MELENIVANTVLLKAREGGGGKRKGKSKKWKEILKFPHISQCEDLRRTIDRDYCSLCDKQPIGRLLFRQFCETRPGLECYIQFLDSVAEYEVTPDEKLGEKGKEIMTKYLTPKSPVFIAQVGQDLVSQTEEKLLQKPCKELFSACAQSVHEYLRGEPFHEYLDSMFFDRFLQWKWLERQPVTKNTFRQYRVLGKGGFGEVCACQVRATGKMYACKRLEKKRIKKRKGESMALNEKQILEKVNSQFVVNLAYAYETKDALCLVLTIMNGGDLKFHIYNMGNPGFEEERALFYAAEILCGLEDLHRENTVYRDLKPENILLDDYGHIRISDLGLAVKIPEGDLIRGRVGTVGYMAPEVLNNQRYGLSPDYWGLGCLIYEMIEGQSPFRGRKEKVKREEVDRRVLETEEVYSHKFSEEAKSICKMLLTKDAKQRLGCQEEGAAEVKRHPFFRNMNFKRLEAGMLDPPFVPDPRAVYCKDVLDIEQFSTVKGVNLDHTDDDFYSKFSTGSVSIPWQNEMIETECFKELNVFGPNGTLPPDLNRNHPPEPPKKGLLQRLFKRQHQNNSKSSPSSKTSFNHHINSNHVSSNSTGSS
Chain of G protein-coupled receptor kinase 6 (Homo sapiens) (P43250 whole entry, looked up): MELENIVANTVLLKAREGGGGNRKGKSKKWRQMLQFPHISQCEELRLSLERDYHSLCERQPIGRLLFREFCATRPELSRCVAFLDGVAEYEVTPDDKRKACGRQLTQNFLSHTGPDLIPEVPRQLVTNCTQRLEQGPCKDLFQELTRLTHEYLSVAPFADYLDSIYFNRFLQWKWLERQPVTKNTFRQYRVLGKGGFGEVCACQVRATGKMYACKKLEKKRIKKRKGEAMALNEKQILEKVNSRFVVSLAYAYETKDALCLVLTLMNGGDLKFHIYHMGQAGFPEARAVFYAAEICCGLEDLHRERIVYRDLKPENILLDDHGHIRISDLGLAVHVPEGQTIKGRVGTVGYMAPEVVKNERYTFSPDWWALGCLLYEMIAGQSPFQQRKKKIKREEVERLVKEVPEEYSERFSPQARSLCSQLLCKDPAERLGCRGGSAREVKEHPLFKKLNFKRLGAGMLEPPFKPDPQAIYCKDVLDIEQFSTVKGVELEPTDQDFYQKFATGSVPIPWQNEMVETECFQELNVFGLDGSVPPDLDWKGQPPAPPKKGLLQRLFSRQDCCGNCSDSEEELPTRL
Chain of Tyrosine-protein kinase Fer (Homo sapiens) (P16591 whole entry, looked up): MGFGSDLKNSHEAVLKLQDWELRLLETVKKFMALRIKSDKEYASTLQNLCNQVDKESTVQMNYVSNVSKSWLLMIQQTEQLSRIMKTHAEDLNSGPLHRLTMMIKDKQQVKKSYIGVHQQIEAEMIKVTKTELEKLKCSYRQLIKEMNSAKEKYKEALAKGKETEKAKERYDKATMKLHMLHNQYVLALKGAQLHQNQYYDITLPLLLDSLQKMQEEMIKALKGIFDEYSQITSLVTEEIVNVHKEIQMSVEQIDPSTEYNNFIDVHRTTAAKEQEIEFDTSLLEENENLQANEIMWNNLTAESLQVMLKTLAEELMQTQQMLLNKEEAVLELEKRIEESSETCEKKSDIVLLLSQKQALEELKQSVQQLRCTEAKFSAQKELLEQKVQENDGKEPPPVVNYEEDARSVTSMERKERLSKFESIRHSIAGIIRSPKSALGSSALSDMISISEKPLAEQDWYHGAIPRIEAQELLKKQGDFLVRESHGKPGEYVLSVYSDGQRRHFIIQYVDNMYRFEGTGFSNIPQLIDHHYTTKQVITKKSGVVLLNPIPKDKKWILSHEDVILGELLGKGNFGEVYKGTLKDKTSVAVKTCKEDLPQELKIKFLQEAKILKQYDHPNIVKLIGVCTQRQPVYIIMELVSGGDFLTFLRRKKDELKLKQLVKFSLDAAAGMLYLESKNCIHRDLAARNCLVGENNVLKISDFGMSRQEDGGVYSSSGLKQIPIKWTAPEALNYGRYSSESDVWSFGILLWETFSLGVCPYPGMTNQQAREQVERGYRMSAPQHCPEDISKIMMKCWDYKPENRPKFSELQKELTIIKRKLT
Chain of Macrophage colony-stimulating factor 1 receptor (Homo sapiens) (P07333 whole entry): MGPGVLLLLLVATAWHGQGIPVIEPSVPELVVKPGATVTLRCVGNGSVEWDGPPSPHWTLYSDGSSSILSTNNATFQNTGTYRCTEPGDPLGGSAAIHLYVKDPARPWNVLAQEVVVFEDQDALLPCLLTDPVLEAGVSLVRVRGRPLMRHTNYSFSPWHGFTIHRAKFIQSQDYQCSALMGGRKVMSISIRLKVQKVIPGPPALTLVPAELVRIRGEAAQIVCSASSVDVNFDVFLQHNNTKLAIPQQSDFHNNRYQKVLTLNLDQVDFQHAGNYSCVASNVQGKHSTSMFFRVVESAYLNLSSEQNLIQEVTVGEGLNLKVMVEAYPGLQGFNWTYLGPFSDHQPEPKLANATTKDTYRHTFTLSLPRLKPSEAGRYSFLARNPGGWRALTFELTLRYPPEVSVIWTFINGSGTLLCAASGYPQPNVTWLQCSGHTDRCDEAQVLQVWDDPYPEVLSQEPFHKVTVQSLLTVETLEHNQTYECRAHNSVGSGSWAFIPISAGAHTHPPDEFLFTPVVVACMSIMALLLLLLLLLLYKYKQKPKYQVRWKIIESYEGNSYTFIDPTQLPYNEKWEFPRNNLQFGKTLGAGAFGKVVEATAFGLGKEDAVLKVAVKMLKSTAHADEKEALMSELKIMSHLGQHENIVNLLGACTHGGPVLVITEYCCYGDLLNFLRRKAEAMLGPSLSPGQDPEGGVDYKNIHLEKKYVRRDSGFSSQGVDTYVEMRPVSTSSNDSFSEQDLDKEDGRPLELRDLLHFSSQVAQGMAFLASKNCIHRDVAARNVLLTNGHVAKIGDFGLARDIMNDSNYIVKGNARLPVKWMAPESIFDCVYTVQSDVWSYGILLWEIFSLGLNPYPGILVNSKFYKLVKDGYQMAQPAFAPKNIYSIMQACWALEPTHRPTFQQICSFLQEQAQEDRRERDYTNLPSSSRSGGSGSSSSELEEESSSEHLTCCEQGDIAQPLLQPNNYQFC
Chain of Tyrosine-protein kinase Fgr (Homo sapiens) (P09769 2-529 limits assumed): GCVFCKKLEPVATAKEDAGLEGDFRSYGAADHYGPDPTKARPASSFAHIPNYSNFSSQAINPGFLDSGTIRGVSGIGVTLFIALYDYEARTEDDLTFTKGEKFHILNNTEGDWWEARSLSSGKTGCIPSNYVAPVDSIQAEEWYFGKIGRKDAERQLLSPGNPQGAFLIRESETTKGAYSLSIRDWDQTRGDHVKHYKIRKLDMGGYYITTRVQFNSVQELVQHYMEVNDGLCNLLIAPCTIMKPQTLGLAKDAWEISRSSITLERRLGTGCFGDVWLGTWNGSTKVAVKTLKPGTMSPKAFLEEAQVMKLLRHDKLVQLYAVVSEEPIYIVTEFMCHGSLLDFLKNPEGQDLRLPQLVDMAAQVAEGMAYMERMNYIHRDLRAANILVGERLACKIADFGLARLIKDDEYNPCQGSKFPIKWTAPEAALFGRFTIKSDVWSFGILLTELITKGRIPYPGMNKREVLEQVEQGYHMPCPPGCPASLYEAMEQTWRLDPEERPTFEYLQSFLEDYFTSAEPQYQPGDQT

| SMILES | residual activity [1] [%] | residual activity [2] [%] | residual activity [3] [%] | residual activity [4] [%] | residual activity [5] [%] | residual activity [6] [%] | residual activity [7] [%] | residual activity [8] [%] | residual activity [9] [%] | residual activity [10] [%] | residual activity [11] [%] | residual activity [12] [%] | residual activity [13] [%] | residual activity [14] [%] | residual activity [15] [%] | residual activity [16] [%] | residual activity [17] [%] | residual activity [18] [%] | residual activity [19] [%] | residual activity [20] [%] |
| --- | --- | --- | --- | --- | --- | --- | --- | --- | --- | --- | --- | --- | --- | --- | --- | --- | --- | --- | --- | --- |
| N#C/C(=C1/Nc2ccccc2S1)c1ccnc(NCCc2cccnc2)n1 | 60 | 96 | 73 | 81 | 44 | 78 | 33 | 68 | 22 | 70 | 31 | 79 | 18 |  |  |  |  |  |  |  |
| NC(=O)Nc1sc(-c2ccc(F)cc2)cc1C(N)=O | 50 | 78 | 24 | 28 | 4 | 17 | 2 | 4 | 0 | 11 | 2 | 25 | 5 | 22 | 3 | 24 | 5 | 82 | 74 | 67 |
| NCCNc1ncc(C(N)=O)c(Nc2cccc(C(F)(F)F)c2)n1 | 47 | 32 | 3 | 30 | 6 |  |  |  | 48 | 57 | 4 | 13 | 0 | 50 | 5 |  |  | 79 | 73 |  |
| O=C1Nc2ccccc2/C1=C\c1c(Cl)[nH]c2ccccc12 | 67 | 99 | 78 |  | 64 |  | 38 | 64 | 8 | 79 | 27 |  | 69 |  | 55 | 81 | 59 |  |  | 99 |
| COc1ccc(-c2cnc3c(-c4ccsc4)cnn3c2)cc1 | 98 |  | 82 |  |  | 33 | 48 | 21 | 7 | 28 | 5 | 96 | 83 | 53 | 19 | 98 | 84 |  | 88 |  |
| CCN(CC)CCNC(=O)c1c(C)[nH]c(/C=C2\C(=O)Nc3ccc(Cl)cc32)c1C | 14 | 14 | 2 | 8 | 2 | 5 | 0 | 0 | 1 | 0 | 0 | 5 | 0 | 1 | -1 | 6 | 1 | 33 | 17 | 57 |
| O=C1NC(=O)c2c1c1c3ccccc3[nH]c1n1cncc21 |  | 79 | 56 | 75 | 45 | 16 | 3 | 0 | 2 | 26 | 23 | 58 | 53 | 18 | 5 | 51 | 42 | 70 | 75 | 84 |
| O=C1Cc2c([nH]c3ccc([N+](=O)[O-])cc23)-c2ccccc2N1 |  | 35 | 43 | 40 | 48 | 49 | 24 | 29 | 32 | 33 | 26 | 2 | 5 | 30 | 20 | 20 | 0 |  |  |  |
| CC(C)(C)c1nc2c3ccc(F)cc3c3c(=O)[nH]ccc3c2[nH]1 | 27 |  |  |  |  |  |  | 28 | 16 | 54 | 18 | 19 | 11 | 45 | 26 |  |  | 66 | 68 |  |
| O=C(NC(NC(=S)Nc1ccc(F)c([N+](=O)[O-])c1)C(Cl)(Cl)Cl)C(c1ccccc1)c1ccccc1 (centres undefined) | 103 |  |  |  |  |  |  | 93 | 76 | 89 | 71 | 88 | 74 | 99 | 82 | 104 | 58 | 100 | 87 | 86 |
| Cc1cc(C)c(/C=C2\C(=O)Nc3ccccc32)[nH]1 | 55 |  |  | 53 | 30 | 3 | 0 | 1 | 0 | 2 | 0 | 57 | 11 | 1 | 0 | 75 | 19 |  |  | 74 |
| CC(C)N(CCC(=O)c1ccc2ccccc2c1)Cc1ccccc1 | 87 |  |  |  |  |  |  |  |  |  | 125 | 82 | 80 |  | 82 | 88 | 88 |  |  |  |
| CCOC(=O)c1c(C)[nH]c(/C=C2\C(=O)Nc3ccccc32)c1C |  | 119 | 80 | 87 | 74 | 38 | 15 | 1 | 3 | 20 | 9 | 89 | 77 | 6 | 9 | 87 | 99 |  | 94 |  |
| COc1ccc(Cl)cc1NC(=O)Nc1cc(C)nc2ccccc12 |  |  | 94 | 99 | 82 | 96 | 91 |  | 93 | 89 | 73 | 93 | 77 |  |  |  |  |  | 92 | 99 |
| O=c1c(-c2ccc(F)cc2)c(-c2ccncc2)[nH]n1-c1ccc(Cl)cc1 |  |  |  |  | 65 | 100 | 50 |  | 20 |  | 61 |  |  |  |  |  | 66 | 100 | 100 |  |
| O=S(=O)(c1cccc2cnccc12)N1CCCNCC1 |  |  |  |  |  |  |  |  | 52 |  |  |  | 83 |  |  |  |  |  |  |  |
| O=C1NC(=O)C(c2cn(CCCO)c3ncccc23)=C1c1cnccn1 | 94 |  |  | 95 | 97 | 41 | 46 | 28 | 30 | 54 | 49 | 86 | 79 | 57 | 51 | 69 | 87 | 93 |  |  |
